Laboratory results taken from PubChem BioAssay AID777 (Sanford-Burnham Center for Chemical Genomics, 2007).
About 19,000 (20%) of roughly 96,000 compounds were called active. A selection follows. Values without a mark were called inactive.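 How the source made its calls: active means blocking of liver enzyme CYP2C9 beyond about 50% at 5 µM (limit read from the data); inactive means the rest.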

These compounds were tested against Cytochrome P450 2C9 (Homo sapiens) (UniProt P11712) (assay: blockers of cytochrome P450 2C9 activity – biochemical, luminescence, ADME assay, primary screen (AID 777)). Conditions: CYP2C9 Supersomes, luciferin-H conversion, at 5 µM, hits give high values.
Cytochrome P450 2C9 (Homo sapiens), sequence (P11712 whole entry, looked up): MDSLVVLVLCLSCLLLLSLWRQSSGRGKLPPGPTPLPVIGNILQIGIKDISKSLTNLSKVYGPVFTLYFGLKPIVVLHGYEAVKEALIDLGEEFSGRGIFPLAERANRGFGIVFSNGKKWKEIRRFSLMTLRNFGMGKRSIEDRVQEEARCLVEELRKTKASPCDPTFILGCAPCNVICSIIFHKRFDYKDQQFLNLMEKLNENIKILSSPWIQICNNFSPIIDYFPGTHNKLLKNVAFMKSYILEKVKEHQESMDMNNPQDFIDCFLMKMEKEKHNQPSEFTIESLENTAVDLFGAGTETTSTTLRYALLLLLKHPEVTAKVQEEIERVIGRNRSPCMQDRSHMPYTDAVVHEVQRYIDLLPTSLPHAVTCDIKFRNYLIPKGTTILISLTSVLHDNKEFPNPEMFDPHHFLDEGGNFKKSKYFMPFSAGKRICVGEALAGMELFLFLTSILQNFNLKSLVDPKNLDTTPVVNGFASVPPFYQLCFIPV
For `O=C(OCc1cn(-c2ccc(Cl)c(Cl)c2)nn1)c1ccccc1Cl`, the inhibition was -32.3%.
For `O=C(CSc1nc2ncccc2[nH]1)Nc1ccc2c(c1)OCCO2`, the inhibition was 95.5% (active).
In the case of `Cc1nn(C)c(Oc2ccc(Cl)cc2)c1C=O`, the inhibition is reported as 0%.
With `Fc1ccccc1OCCSc1nc2ccccc2o1` the inhibition was 21.5%.
In the case of `COC(CNC(=O)Cn1ncc2ccsc2c1=O)OC`, the inhibition is reported as -15.8%.
With `CCCn1c(C(Cc2ccccc2)NC(=O)COC)nc2ccccc21` (configuration not stated) the inhibition was 74.5% (active).
`CCOC(=O)N1CCN(CC(=O)c2c(C)[nH]c3ccccc23)CC1` showed an inhibition of -60.1%.
`CCCCCCn1c(CN2CCCC(C)C2)nc2c1c(=O)n(C)c(=O)n2C` (configuration not stated) showed an inhibition of 9.5%.
`Cc1cc(C(F)(F)F)n2ncc(-c3ccccc3)c2n1` showed an inhibition of 0.4%.
In the case of `COc1ccc(C(=O)c2oc3ccc(Br)cc3c2NC(C)=O)cc1`, the inhibition is reported as 1.7%.
For `Cn1c(SCC(=O)Nc2cccc(NC(=O)c3cccs3)c2)nnc1-c1ccncc1`, the inhibition was 89.8% (active).
Work on `Cc1c(Br)cc(C(=O)N2CCCCCC2)c(C)c1C` yielded an inhibition of -38.3%.
Compound `Cc1nn(-c2ccccc2)c2[nH]c(C(F)(F)F)cc(=O)c12` has an inhibition of 46.9%.
With `COC(=O)c1c(NC(=O)CSc2nncs2)sc2c1CCCCC2` the inhibition was 91.9% (active).
With `O=C(COC(=O)c1ccc(Oc2ccccc2)cc1)Nc1nnc(-c2ccccc2)o1` the inhibition was 89.1% (active).
`OC(COc1cccc2ccccc12)CN1CCN(c2ccccn2)CC1` (configuration not stated) showed an inhibition of 19.3%.
`CSc1ccc(S(=O)(=O)Nc2cccc(F)c2)cc1` was tested, and the inhibition was 93.8% (active).
`COc1ccc(CCN(C(=O)COc2ccccc2)c2nc(-c3ccccc3)cs2)cc1OC` was tested, and the inhibition was 75.2% (active).
`CN(C)/C=C(/C(=O)c1ccc(Cl)cc1)S(=O)(=O)c1ccccc1` showed an inhibition of -9.5%.
`Cn1nnnc1SCC(=O)Nc1ccccc1C(=O)NC1CC1` was tested, and the inhibition was 10.7%.
With `O=S(=O)(Nc1ccc(Oc2ncccn2)c(Cl)c1)c1ccc(F)cc1` the inhibition was 99.7% (active).
For `Cc1nc(-c2ccccc2)sc1-c1nc(-c2ccccc2)ncc1S(=O)(=O)c1ccccc1`, the inhibition was 37.8%.
`Cc1cc(C(=O)Nc2ccccc2N2CCOCC2)c2ccccc2n1` was tested, and the inhibition was 58.2% (active).
In the case of `CCn1ncc(C2=NOC(C(=O)N3CCN(c4ccccc4)CC3)C2)c1C` (configuration not stated), the inhibition is reported as -12.4%.
`Cc1cccc(N(CC(O)CN(C)C)S(=O)(=O)c2ccccc2)c1` (configuration not stated) showed an inhibition of 7.4%.
Work on `O=C(CN1CCSCC1)N/N=C/c1ccc(F)cc1` yielded an inhibition of 17.1%.
With `COc1ccc(C(=O)NC(=S)Nc2ccccc2N2CCN(S(C)(=O)=O)CC2)cc1OC` the inhibition was 54.8% (active).
In the case of `CCCNc1ncnc2sc(C)c(C)c12`, the inhibition is reported as 8.4%.
`CCCC(=O)Nc1nc2ccc(NC(=O)c3cccnc3)cc2s1` showed an inhibition of 27.5%.
In the case of `Cc1c(C(=O)N2CCOCC2)[nH]c2ccc(OCc3ccccc3)cc12`, the inhibition is reported as 72.7% (active).
For `Cc1cc(NC(=O)CS(=O)(=O)c2cn(C)c3ccccc23)no1`, the inhibition was -20.5%.
With `O=C(N/N=C\c1ccc(-c2ccc(Cl)c(Cl)c2)o1)C(=O)N1CCCC1` the inhibition was 33.8%.
In the case of `Cc1nc(SCC(=O)N2CC(=O)Nc3ccccc32)c2c(C)c(C)sc2n1`, the inhibition is reported as 55.2% (active).
Work on `CC1CCCC(NC(=O)CSc2nccn2C)C1C` (configuration not stated) yielded an inhibition of -4.4%.
With `COc1ccc(N=Cc2c(O)[nH]c3ccccc23)cc1OC` the inhibition was 2.9%.
`CCC(C)Sc1nc2c(c(=O)[nH]c(=O)n2C)n1CC(O)COc1cccc2ccccc12` (configuration not stated) gave an inhibition of 24%.
Work on `CC1CCCC(C)N1C(=O)CN1CCN(c2nc(-c3ccc(F)cc3)cs2)CC1` (configuration not stated) yielded an inhibition of 1.8%.
`CN1CCc2c(sc3c2c(NCc2ccco2)nc2nnnn23)C1` gave an inhibition of 45.7%.
`Cc1cccc(NC(=O)CSc2nc3c(c(=O)[nH]2)CCCC3)c1C` was tested, and the inhibition was 35.7%.
For `Cc1ccc(C2CC2C(=O)NN)cc1` (configuration not stated), the inhibition was 15.8%.
Compound `COc1ccc(NC(=O)C(CC(C)C)NS(=O)(=O)c2ccc3c(c2)CCN3C(C)=O)cc1OC` (configuration not stated) has an inhibition of 7.4%.
For `CCCc1cc(=O)[nH]c(SCC(=O)OCc2ccccc2)n1`, the inhibition was 38.5%.
`CCCOc1cccc(C(=O)Nc2nnn(CCC)n2)c1` gave an inhibition of 38.6%.
`Cn1c(SCC(=O)Nc2cccc(O)c2)nnc1-c1ccc(S(=O)(=O)N2CCOCC2)cc1` gave an inhibition of 7.5%.
`O=C(CC1Oc2ccccc2NC1=O)NCCCN1CCN(Cc2ccccc2)CC1` (configuration not stated) gave an inhibition of -28.8%.
With `O=c1/c(=C/c2ccc(CNS(=O)(=O)c3ccccc3)o2)sc2n1CCN=2` the inhibition was 71.2% (active).
For `CC(=O)Nc1nc(C)c(Cc2ccccc2)c(=O)[nH]1`, the inhibition was -0.9%.
`CCC(CC)C(=O)Nc1cc(C(=O)OC)cc(C(=O)OC)c1` gave an inhibition of 9%.
Compound `CCOc1ccc(NC(=O)CCS(=O)(=O)c2ccc3c(c2)CCCN3C(=O)CC)cc1` has an inhibition of -0.4%.
Work on `C=CCN(c1ccc(C(N)=O)cc1)S(C)(=O)=O` yielded an inhibition of -10.7%.
`CCOC(=O)CSc1nnc(CNc2ccc(F)cc2)o1` gave an inhibition of 14.8%.
For `CSCCC(NC(=O)C1CCC(C)CC1)C(=O)NCc1ccco1` (configuration not stated), the inhibition was 10.7%.
In the case of `CCC(=O)Nc1nc2ccccc2n1Cc1ccccc1C`, the inhibition is reported as -6.9%.
Work on `COc1ccc(OC)c(NC(=O)CCN2CCC(C)CC2)c1` yielded an inhibition of 5.1%.
Work on `COC(=O)COc1ccc(S(=O)(=O)N2CCOCC2)cc1` yielded an inhibition of -8.2%.
With `COc1ccc(N2CCN(CCNC(=O)CCN3C(=O)COc4ccccc43)CC2)cc1` the inhibition was -2.8%.
`Cc1ccccc1OC/C(O)=C(\C#N)c1nc2ccccc2[nH]1` showed an inhibition of 45.5%.
`Cc1ccc(C(=O)N/N=C/c2sc(=O)n(Cc3cccc(C(=O)O)c3)c2Cl)cc1` was tested, and the inhibition was 12.3%.
With `Cc1cc(C(F)(F)F)nn1-c1nc(-c2ccco2)cc(C(F)(F)F)n1` the inhibition was 3.1%.
`Cc1ccc(-n2c(SCC(=O)Nc3ccc4c(c3)OCO4)nnc2-c2ccccn2)cc1` showed an inhibition of 43%.
Compound `CC(CN1CCCCC1)OC(=O)c1ccccc1Cl` (configuration not stated) has an inhibition of 9.2%.
`Cc1ccc(/C=N/NC(=O)c2sccc2OCc2ccc(F)cc2)cc1` showed an inhibition of 17.4%.
`CCOC(=O)c1sc(NC(=O)CSc2ncccn2)c(C#N)c1C` was tested, and the inhibition was 45.3%.
`CN1CCN(Cc2c(O)ccc3c2oc(=O)c2ccccc23)CC1` showed an inhibition of -22.3%.
`COc1cccc(N=c2oc3c(C)ncc(CO)c3cc2C(N)=O)c1` was tested, and the inhibition was 11.4%.
`O=C(Nc1cccc2c1CCCC2)C1CCN(C(=O)NC2CCCCC2)CC1` showed an inhibition of 1.9%.
For `Cc1ccc(C)c(NC(=O)c2ccc(OC(=O)c3ccco3)cc2)c1`, the inhibition was -24%.
Compound `CCCCNCc1ccc(SC)cc1` has an inhibition of 4.1%.
For `CCOc1cc2c(cc1OCC)C(C(=O)O)C(c1ccc(OC)c(O)c1)N(C)C2=O` (configuration not stated), the inhibition was -10%.
Work on `Cc1cccc(N2C(=O)c3cccnc3C2=O)c1` yielded an inhibition of 3.1%.
With `CCC(C)(C)n1nnnc1C(c1cccs1)N1CCN(Cc2ccccc2)CC1` (configuration not stated) the inhibition was 43.4%.
`CCOc1ccc(N=C2SC(C(=O)O)CC(=O)N2C)cc1` (configuration not stated) gave an inhibition of -4.3%.
Work on `C=CCCC(=O)Nc1nc(C)c(-c2csc(Nc3ccc(Cl)cc3)n2)s1` yielded an inhibition of 38.2%.
In the case of `C=CCn1c(SCc2c(C)noc2C)nc2sc3c(c2c1=O)CCC(C)C3` (configuration not stated), the inhibition is reported as 92.7% (active).
Work on `CCOc1ccc(OCC)c(-c2c(=O)n(OCc3ccc(Cl)cc3)c3ccccc3[n+]2[O-])c1` yielded an inhibition of 49.9%.
In the case of `Cc1ccc(CNC(=O)CCNS(=O)(=O)c2cccc3nonc23)cc1`, the inhibition is reported as -20.4%.
In the case of `COC(=O)c1ccc(Oc2nc(NC(C)C)nc(SC)n2)cc1`, the inhibition is reported as 37.2%.
`O=C(Nc1cccc(Cl)c1)Nc1nnc(-c2ccccc2)o1` was tested, and the inhibition was 8.9%.
In the case of `O=C(COc1ccc(Cl)cc1)N1CCN(c2cccc(C(F)(F)F)c2)CC1`, the inhibition is reported as 13.6%.
Work on `COc1ccc(SCc2noc(C(=O)NCC3CCCO3)c2C(=O)O)cc1` (configuration not stated) yielded an inhibition of 20.1%.
For `CN(C)Cc1ccccc1C1(O)c2ccccc2CSc2ccccc21` (configuration not stated), the inhibition was 51% (active).
`COc1ccc(CNC(=O)c2c(C)cc(=O)oc2C)cc1OC` gave an inhibition of 32.7%.
`CCC(C)(C)n1nnnc1C(c1ccccc1OC)N1CCSCC1` (configuration not stated) gave an inhibition of 17%.
With `O=C(c1ccccc1)C(Cn1cncn1)C(Sc1ccccc1)c1ccccc1` (configuration not stated) the inhibition was 98.5% (active).
In the case of `CCCc1nc2ccccc2c(=O)n1/N=C/c1ccc(O)c(O)c1`, the inhibition is reported as 85.3% (active).
For `FC(F)(F)c1cc(-c2cccs2)nc(NCc2ccco2)n1`, the inhibition was 60.7% (active).
For `CCc1nc2oc3ccccc3c(=O)c2c(=O)n1Cc1ccc(OC)cc1`, the inhibition was 6.4%.
Work on `N=c1n(Cc2ccc(Cl)cc2)c2ccccc2n1CC(O)c1ccco1` (configuration not stated) yielded an inhibition of 23.2%.
`CC(C)Cc1nc(N2CCOCC2)c(C#N)c2c1CCC2` showed an inhibition of 39.5%.
In the case of `c1csc(CN2CCN(Cc3cccs3)C2c2cccs2)c1`, the inhibition is reported as -9%.
For `O=C1c2ccccc2S(=O)(=O)N1CC(O)Cn1c2ccccc2c2ccccc21` (configuration not stated), the inhibition was 94.4% (active).
`COC(=O)CCSc1cc([N+](=O)[O-])cc2c1c(C1OCCS1)nn2-c1ccccc1` (configuration not stated) was tested, and the inhibition was 34.3%.
Compound `Cc1nonc1NC(=O)c1ccccc1Br` has an inhibition of -27.2%.
`Cc1cc(NC(=O)/C=C/C(=O)N(c2ccccc2C)C(C(=O)NC2CCCC2)c2ccc(F)cc2)no1` (configuration not stated) was tested, and the inhibition was 25.2%.
`COc1ccc(CCNC(=O)CSc2nnc(-c3cccc(F)c3)o2)cc1OC` was tested, and the inhibition was 81.2% (active).
In the case of `Cc1ccc(CNC(=O)C2CCCN(S(C)(=O)=O)C2)cc1` (configuration not stated), the inhibition is reported as -3.4%.
For `COc1ccccc1N1CCN(C(=O)Cn2nnc(-c3cccs3)n2)CC1`, the inhibition was 47.2%.
